# Measurements as given in PubChem BioAssay AID2113 (National Center for Advancing Translational Sciences (NCATS), 2009).
# Results filed as inconclusive are left out. A call without a number means that no potency is given here. Calls of active or inactive are those of the source. Calls come from the whole dose curve; as a rule, active = well fitted curve in either direction with a large enough effect; inconclusive = small, poorly fitted or top-dose-only effect; inactive = no such curve, though single readings can be large or run the other way.
# Biological target: Lysosomal alpha-glucosidase (Homo sapiens) (UniProt P10253)
# Experiment: Confirmation of Inhibitors and Activators of Human alpha-Glucosidase From Spleen Homogenate;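 for potency: fluorescence of 4-methylumbelliferone released from a fluorogenic glucopyranoside substrate at pH 5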
# Details: alpha-glucosidase enzyme activity; series mostly up to 60.5 µM
# Summary of the method: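 Compounds titrated against spleen-homogenate alpha-glucosidase, pH 5.0, 1 mM 4-MU-glucoside substrate, 37 C for 40 min. Fluorescence after pH 10 stop, normalised to no-enzyme and enzyme controls; Hill-equation AC50.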
# Potency is the fitted concentration of half-maximal effect.
row,SMILES,Potency
1,COc1cccc2cc(-c3nc(-c4ccccc4)c(C)s3)c(=O)oc12,inactive
2,CCOC(=O)C1CCCN(C(=O)CCC(=O)Nc2ccc3nc(N4CCOCC4)cc(C)c3c2)C1 (stereo unspecified),inactive
3,COc1ccc(/C=C\c2nccc3c2[nH]c2ccccc23)cc1,inactive
4,O=C(CSc1ccccc1)Nc1nnc(/C=C/c2ccccc2)s1,inactive
5,CC1CCc2nc(-c3cc4c(ccc5ccccc54)oc3=O)sc2C1 (stereo unspecified),inactive
6,COc1cc(C2c3cc4c(cc3C(OC3OC5COC(C)O[C@@H]5C(O)C3O)C3COC(=O)C23)OCO4)cc(OC)c1O (stereo partly specified),25.1 µM (active)
7,CCC(C)Nc1nc(-c2cccc(OC)c2O)nc2ccccc12 (stereo unspecified),inactive
8,Clc1cc2c(cc1/C=C/c1ccc3ccccc3n1)OCO2,inactive
9,COCCn1c(=NC(=O)c2ccc3c(c2)OCO3)c(C#N)cc2c(=O)n3cccc(C)c3nc21,inactive
10,O=C(O)Cc1sc(-c2cc3ccccc3oc2=O)nc1-c1ccc(Br)cc1,inactive
11,CCCN1CNc2c(c(=O)[nH]c(=S)n2CCc2ccc(Cl)cc2Cl)C1,22.4 µM (active)
12,CC1CCc2nc(-c3cc4ccc(O)cc4oc3=O)sc2C1 (stereo unspecified),inactive
13,CCCCCCc1cc2cc(C(=O)NC)c(=N)oc2cc1O,inactive
14,Nc1ccccc1S(=O)(=O)N1CCOCC1,inactive
15,CN(CCO)S(=O)(=O)c1ccc2c(c1)C(=NN)c1cc(S(=O)(=O)N(C)CCO)ccc1-2,inactive
16,OCC1NCC(O)C(O)C1O (stereo unspecified),inactive
17,Cc1[nH]n(C(N)=S)c(=O)c1N=Nc1ccc2ccccc2c1,inactive
18,O=C1c2cc(S(=O)(=O)N3CCOCC3)ccc2-c2ccc(S(=O)(=O)N3CCOCC3)cc21,inactive

row,SMILES,Potency
1,CC(=O)c1ccc(N2CCN(S(=O)(=O)c3ccc4c(c3)C(Cl)(Cl)C(=O)N4)CC2)cc1,32.6 µM [inhibitor] (active)
2,CCCN1CNc2c(c(=O)[nH]c(=S)n2CCc2cc(Cl)ccc2Cl)C1,14.1 µM (active)
3,COc1cc(CN2CCC(CO)(Cc3cccc(C(F)(F)F)c3)CC2)ccc1F,inactive
4,COc1ccc(-c2cc(=O)c(C(=O)c3ccc(C)cc3)n[nH]2)cc1,inactive
5,CCCN1CNc2c(c(=O)[nH]c(=S)n2CCc2ccccc2Cl)C1,15.8 µM (active)
6,CN1CCN(S(=O)(=O)c2ccccc2)CC1,inactive
7,Cc1ccc(N=Nc2c(N)nn(-c3ccccc3)c2N)cc1,inactive
8,O=C(O)C[C@@H]1C(=O)O[C@@H]2C(COC(=O)c3cc(O)c(O)c(O)c3)O[C@@H](OC(=O)c3cc(O)c(O)c(O)c3)[C@@H](OC(=O)c3cc(O)c(O)c4c3[C@H]1[C@H](O)C(=O)O4)[C@H]2OC(=O)c1cc(O)c(O)c(O)c1 (stereo partly specified),inactive
9,CNc1ncnc2c1ncn2[C@H]1C[C@H](OP(=O)(O)O)[C@@H](COP(=O)(O)O)O1,inactive
10,CN(C(=O)N1CCN(S(=O)(=O)c2ccccc2)CC1)c1ccccc1,inactive
11,CC1=CC(=C2C=CC(=O)C=C2)C=C(C)N1C,inactive
12,CC(=O)c1ccc(N2CCN(C(=O)c3ccc4c(c3)CCC(=O)N4)CC2)cc1,inactive
13,CC(C)Cn1c(SCC(=O)N2CCCCC2)nc2ccccc2c1=O,inactive
14,C[C@H](NC(=O)/C(C#N)=C/c1ccc(O)c(O)c1)c1ccccc1,inactive
15,CCc1ccc(-c2nc(-c3cc4ccc(O)cc4oc3=O)sc2C)cc1,inactive
16,O=C(c1ccccc1)N1CCN(C(=O)N(c2ccccc2)c2ccccc2)CC1,inactive
17,CCNc1ccc(C2(O)C(=O)c3ccccc3C2=O)cc1,inactive
18,CC1S/C(=N\N=C\c2cccc([N+](=O)[O-])c2)N(C(C)(C)C)C1=O (stereo unspecified),inactive
